The results in this text go back to PubChem BioAssay (Tox21).

Several values for one entry are separate records, joined by “and”; a condition that tells them apart may be missing. Equal values may be shown once. Inconclusive results are not listed. The source holds several records for some structures; these can differ, active in one and inactive in another. Activity calls are given as the source filed them. Unless noted, calls follow the shape of the full dose curve.

Assay [1] can be described thus: Nuclear factor erythroid 2-related factor 2/antioxidant responsive element (Nrf2/ARE) small molecule agonists: luciferase reporter gene qHTS assay in human keratinocytes (AID 1919969). Also: nearly all actives have a fitted effect of over 35% in size. Also: potency is read from the fitted curve at half-maximal effect. A general note: A reporter such as luciferase makes a cellular process visible.
The target of assay [2] is Gonadotropin-releasing hormone receptor (Homo sapiens) (UniProt P30968). The assay can be described thus: Human gonadotropin-releasing hormone receptor (GnRHR) small molecule agonists, calcium flux assay in GnRHR-HEK293 cells (AID 1920063). Also: nearly all actives have a fitted effect of over 35% in size. A digest of the protocol:
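Compounds dissolved in DMSO are pin-transferred onto dye-loaded GnRHR-HEK293 cells, which were seeded 18 h before at 37 C/5% CO2. Calcium signal is read as fluorescence intensity at 1 s intervals for 3 min.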
(In general: Calcium assays in cells follow changes in intracellular calcium, usually with a dye or a luminescent sensor.)

Assay [3] in a line: G protein-coupled receptor (GPCR) small molecule agonists, calcium flux assay: HEK293 wild type cell line counter screen (AID 1920065). An outline of the steps: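 Tox21 10K compounds, 15 concentrations each in triplicate, pin-transferred in DMSO onto dye-loaded cells; kinetic read at 480/540 nm for 3 min, 1 s intervals.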
A short description of assay [4]: p53 small molecule agonists, cell-based qHTS assay with human liver microsomes (AID 1963577). An outline of the steps: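 In this qHTS, p53 response-element beta-lactamase cells receive test compound together with a microsome/NADPH activating system (0.5 mg/mL final each) and are incubated 16 h at 37 C before LiveBLAzer fluorescence detection.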
A short description of assay [5]: p53 small molecule agonists, cell-based qHTS assay with rat liver microsomes (AID 1963578). An outline of the steps:
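Agonist mode in p53RE-bla reporter cells, with compounds co-incubated 16 h at 37 C alongside 0.5 mg/mL rat liver microsomes and 0.5 mg/mL NADPH (final), followed by a 2 h LiveBLAzer detection step.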
Background: qHTS replaces the single test concentration by a dilution series.

Assay [6] can be described thus: p53 small molecule agonists, cell-based qHTS assay with human liver microsomes: qHTS cell viability counter screen (AID 1963579). Also: nearly all actives have a fitted effect of over 45% in size. Also: potency is read from the fitted curve at half-maximal effect. An outline of the steps: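 Metabolically activated exposure: compounds, human liver microsomes and NADPH (0.5 mg/mL final apiece) were added to p53RE-bla cells seeded 5 h earlier, left 16 h at 37 C, and then assessed for viability by CellTiter-Glo luminescence.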

Assay [7] is described as follows: p53 small molecule agonists, cell-based qHTS assay with rat liver microsomes: qHTS cell viability counter screen (AID 1963580). Also: nearly all actives have a fitted effect of over 45% in size. Also: potency is read from the fitted curve at half-maximal effect. A digest of the protocol:
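Cytotoxicity counter screen: intracellular ATP measured by CellTiter-Glo luminescence in the same wells as the beta-lactamase reporter read, on HCT-116 p53RE-bla cells exposed 16 h at 37 C to compounds with rat liver microsomes and NADPH, each 0.5 mg/mL final.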

Assay [8] is described as follows: p53 small molecule agonists, cell-based qHTS assay: qHTS cell viability counter screen (AID 1963581). Also: nearly all actives have a fitted effect of over 45% in size. Also: potency is read from the fitted curve at half-maximal effect. A digest of the protocol:
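ATP content measured by luminescence in HCT-116 p53RE-bla cells treated 16 h at 37 C, same wells as the reporter screen.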

Assay [9] in a line: p53 small molecule agonists, cell-based qHTS assay (AID 1963582; active = well fitted activation curve with a large enough effect in the signal ratio in the repeat runs, not every such curve was filed as active; the % refers to the signal ratio). An outline of the steps: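 16 h compound exposure (37 C) of p53 response element–bla cells, preceded by 5 h recovery at 37 C/5% CO2; read-out via LiveBLAzer B/G FRET substrate, 2 h RT, fluorescence intensity.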
For assay [10], the target named is 5-hydroxytryptamine receptor 2A (Homo sapiens) (UniProt P28223). The assay can be described thus: 5-hydroxytryptamine receptor 2A (HTR2A) small molecule antagonists, cell-based qHTS assay (AID 1963586). Also: nearly all actives have a fitted effect of over 45% in size. An outline of the steps: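 CHO cells stably expressing human HTR2A were plated for 18 h at 37 C, then loaded with calcium dye for 1 h. Compounds were preincubated 5 min at room temperature before DOI (4 nM solution) was added. Kinetic fluorescence was read for 3 min.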

Assay [11] has the same target. The assay can be described thus: 5-hydroxytryptamine receptor 2A (HTR2A) small molecule agonists, cell-based qHTS assay (AID 1963587). Also: nearly all actives have a fitted effect of over 30% in size. A digest of the protocol:
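CHO cells stably expressing human HTR2A, plated 18 h, loaded with calcium dye 1 h at 37 C. Agonist mode: compounds added and intracellular calcium fluorescence recorded kinetically for 2 min at 1 sec intervals.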

The target in assay [12] is Muscarinic acetylcholine receptor M1 (Homo sapiens) (UniProt P11229). The assay is described as follows: Cholinergic receptor muscarinic 1 (CHRM1) small molecule antagonists, cell-based qHTS assay (AID 1963588). Also: nearly all actives have a fitted effect of over 40% in size. A digest of the protocol: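 Compounds were tested at 15 concentrations in three independent runs. Dye-loaded CHRM1-CHO cells were exposed 5 min at room temperature before stimulation by acetylcholine added at 50nM. Intracellular calcium was read kinetically on FDSS for 3 min.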

For assay [13] the target is unchanged. The assay can be described thus: Cholinergic receptor muscarinic 1 (CHRM1) small molecule agonists, cell-based qHTS assay (AID 1963589). Also: nearly all actives have a fitted effect of over 35% in size. An outline of the steps:
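Homogeneous fluorescence calcium flux, agonist mode. Human M1-expressing CHO cells; compound dosed at 15 concentrations, three independent runs; signal sampled every 1 sec.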

Assay [14] can be described thus: cAMP Responsive Elements (CRE) small molecule agonists, cell-based qHTS assay (AID 1963590). An outline of the steps: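 HEK 293T cells stably bearing CRE-bla were plated at 2,000 cells per well and rested 18 h. Compounds, positive controls or DMSO were added for 3 h at 37 C. LiveBLAzer B/G substrate was then loaded for 2 h at room temperature.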
Assay [15] in a line: cAMP Responsive Elements (CRE) small molecule antagonists, cell-based qHTS assay (AID 1963591; active = well fitted inhibition curve with a large enough effect in the signal ratio in the repeat runs, not every such curve was filed as active; the % refers to the signal ratio). An outline of the steps: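 First, CRE-bla HEK293T cells settled 18 h at 37 C. Next, compound and 0.25 uM final NKH477 were applied for 3 h. Last, LiveBLAzer B/G substrate was loaded for 2 h at room temperature.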
Assay [16] addresses Beta-2 adrenergic receptor (Homo sapiens) (UniProt P07550). The assay can be described thus: Adrenergic beta2 receptor (ADRB2) small molecule agonists, cell-based qHTS assay (AID 1963593).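 Also: CHO cells stably overexpressing human ADRB2.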 A digest of the protocol: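 CHO cells stably over-expressing ADRB2 were plated overnight at 37C, then dosed with compounds plus a stimulation mix containing 100uM IBMX and 25uM Ro-20-1724 for 0.5hr at room temperature. cAMP was measured by HTRF competition, 1hr.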

The target of assay [17] is D(2) dopamine receptor (Homo sapiens) (UniProt P14416). The assay can be described thus: Dopamine D2 receptor (DRD2) small molecule agonists, cell-based qHTS assay (AID 1963594). Also: nearly all actives have a fitted effect of over 35% in size. An outline of the steps:
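HEK293 cells stably expressing human DRD2, pre-treated with PDE inhibitor Ro20-1724 (0.1 mM final) and compound 10 min at room temperature, then stimulated with NKH477 (200nM […]) for 30 min. cAMP read by HTRF (665/620 nm).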

Assay [18] has the same target. The assay is described as follows: Dopamine D2 receptor (DRD2) small molecule antagonists, cell-based qHTS assay (AID 1963595; active = well fitted inhibition curve with a large enough effect in the signal ratio in the repeat runs, with a control signal flat; the % refers to the signal ratio). A digest of the protocol: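 HEK293 cells stably expressing DRD2, preincubated with 0.1 mM Ro20-1724 and compounds 10 min, were stimulated with 200 nM NKH477 plus 12 nM quinpirole for 30 min at room temperature; cAMP measured by HTRF (665/620 nm).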

Assay [19] deals with Beta-2 adrenergic receptor (Homo sapiens) (UniProt P07550). The assay can be described thus: Adrenergic beta2 receptor (ADRB2) small molecule antagonists, cell-based qHTS assay (AID 1963592). Also: series mostly up to about 92 µM; nearly all actives have a fitted effect of over 50% in size. A digest of the protocol: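 Assay format: CHO-ADRB2 cells, 18-20hr seeding at 37C/5% CO2, then compound plus 1nM isoproterenol agonist mix for 0.5hr RT. Homogeneous time-resolved fluorescence cAMP detection after 1hr, expressed as 665/615 nm ratio.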

The target of assay [20] is KiSS-1 receptor (Homo sapiens) (UniProt Q969F8). The assay can be described thus: Human kisspeptin (KISS1R) small molecule agonists, calcium flux assay in KISS1R-HEK293 cells (AID 1920064; active = well fitted activation curve with a large enough effect in the repeat runs). An outline of the steps:
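Cell line: HEK293, stable human KISS1R. Dye loading 1 h at 37 C after 18 h culture. Read: kinetic fluorescence, 480/540 nm, 3 min at 1 s intervals.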

Chain of Gonadotropin-releasing hormone receptor (Homo sapiens) (P30968 whole entry, looked up): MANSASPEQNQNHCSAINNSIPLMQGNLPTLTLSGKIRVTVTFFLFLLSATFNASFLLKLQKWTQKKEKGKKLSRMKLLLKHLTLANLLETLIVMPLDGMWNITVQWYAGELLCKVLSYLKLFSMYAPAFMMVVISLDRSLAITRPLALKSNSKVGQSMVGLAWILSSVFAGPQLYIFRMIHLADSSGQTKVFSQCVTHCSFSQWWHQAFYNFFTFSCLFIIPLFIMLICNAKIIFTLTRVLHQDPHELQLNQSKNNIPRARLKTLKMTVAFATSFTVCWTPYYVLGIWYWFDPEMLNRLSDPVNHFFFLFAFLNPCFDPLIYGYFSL
Chain of KiSS-1 receptor (Homo sapiens) (Q969F8 whole entry, looked up): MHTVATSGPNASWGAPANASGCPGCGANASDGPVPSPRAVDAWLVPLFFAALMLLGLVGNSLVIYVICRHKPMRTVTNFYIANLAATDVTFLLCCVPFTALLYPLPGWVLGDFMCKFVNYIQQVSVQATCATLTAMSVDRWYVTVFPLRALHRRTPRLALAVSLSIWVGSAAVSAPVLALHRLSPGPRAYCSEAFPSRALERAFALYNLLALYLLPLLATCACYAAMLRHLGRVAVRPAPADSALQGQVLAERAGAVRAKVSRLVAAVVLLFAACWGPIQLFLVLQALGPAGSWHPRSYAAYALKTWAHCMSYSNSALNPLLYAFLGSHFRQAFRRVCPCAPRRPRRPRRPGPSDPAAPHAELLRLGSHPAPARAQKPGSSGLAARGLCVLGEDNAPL
Chain of Muscarinic acetylcholine receptor M1 (Homo sapiens) (P11229 whole entry, looked up): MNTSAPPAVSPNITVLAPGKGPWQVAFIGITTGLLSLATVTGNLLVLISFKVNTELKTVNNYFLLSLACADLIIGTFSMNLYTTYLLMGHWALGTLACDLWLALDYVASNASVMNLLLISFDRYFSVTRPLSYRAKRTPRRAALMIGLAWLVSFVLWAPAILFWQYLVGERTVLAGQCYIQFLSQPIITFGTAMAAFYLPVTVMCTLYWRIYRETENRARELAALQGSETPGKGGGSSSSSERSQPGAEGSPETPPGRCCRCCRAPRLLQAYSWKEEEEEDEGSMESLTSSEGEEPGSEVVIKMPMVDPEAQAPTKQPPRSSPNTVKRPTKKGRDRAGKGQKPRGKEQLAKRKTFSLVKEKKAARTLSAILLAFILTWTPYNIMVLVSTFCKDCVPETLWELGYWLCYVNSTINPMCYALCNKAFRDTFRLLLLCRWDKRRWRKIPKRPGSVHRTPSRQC
Chain of D(2) dopamine receptor (Homo sapiens) (P14416 whole entry, looked up): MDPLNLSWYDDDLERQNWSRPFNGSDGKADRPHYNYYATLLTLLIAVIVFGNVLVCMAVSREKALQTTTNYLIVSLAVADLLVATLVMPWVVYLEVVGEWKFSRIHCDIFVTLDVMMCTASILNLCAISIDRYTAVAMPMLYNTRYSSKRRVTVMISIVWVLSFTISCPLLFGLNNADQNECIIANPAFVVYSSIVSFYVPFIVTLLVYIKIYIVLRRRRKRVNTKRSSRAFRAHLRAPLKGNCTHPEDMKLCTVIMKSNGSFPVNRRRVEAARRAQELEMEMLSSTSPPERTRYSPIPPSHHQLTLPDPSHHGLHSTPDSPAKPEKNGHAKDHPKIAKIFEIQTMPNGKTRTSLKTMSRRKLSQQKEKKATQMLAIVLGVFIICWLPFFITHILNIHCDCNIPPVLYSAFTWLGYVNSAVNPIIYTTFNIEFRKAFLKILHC
Chain of Beta-2 adrenergic receptor (Homo sapiens) (P07550 whole entry, looked up): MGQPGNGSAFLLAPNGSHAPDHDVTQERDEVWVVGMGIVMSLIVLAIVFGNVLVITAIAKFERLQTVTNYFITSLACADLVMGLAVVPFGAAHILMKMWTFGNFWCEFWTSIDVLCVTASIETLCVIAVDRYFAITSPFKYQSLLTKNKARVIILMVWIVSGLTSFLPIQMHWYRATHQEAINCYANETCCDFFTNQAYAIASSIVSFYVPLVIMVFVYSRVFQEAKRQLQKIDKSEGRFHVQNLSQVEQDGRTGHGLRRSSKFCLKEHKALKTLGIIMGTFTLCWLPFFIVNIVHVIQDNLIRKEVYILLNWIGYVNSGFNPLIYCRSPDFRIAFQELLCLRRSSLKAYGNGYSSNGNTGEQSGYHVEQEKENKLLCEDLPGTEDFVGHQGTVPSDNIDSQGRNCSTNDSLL
Chain of 5-hydroxytryptamine receptor 2A (Homo sapiens) (P28223 whole entry, looked up): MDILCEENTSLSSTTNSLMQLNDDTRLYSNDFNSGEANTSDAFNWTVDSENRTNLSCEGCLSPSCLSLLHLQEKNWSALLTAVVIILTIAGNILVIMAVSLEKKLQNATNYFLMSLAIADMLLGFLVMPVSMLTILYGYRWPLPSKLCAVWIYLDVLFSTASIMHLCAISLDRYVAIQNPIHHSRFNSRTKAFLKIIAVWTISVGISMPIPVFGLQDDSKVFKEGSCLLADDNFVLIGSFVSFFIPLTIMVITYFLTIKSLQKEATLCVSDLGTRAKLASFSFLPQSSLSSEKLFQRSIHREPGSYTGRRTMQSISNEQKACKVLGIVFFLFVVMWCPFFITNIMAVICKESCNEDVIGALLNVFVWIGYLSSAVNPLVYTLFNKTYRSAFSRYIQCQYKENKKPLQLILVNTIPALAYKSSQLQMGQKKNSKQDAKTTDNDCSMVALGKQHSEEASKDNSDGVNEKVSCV

For the compound `O=C(Cl)c1ccccc1`, the Potency result in [1], in assay [2], in assay [3], in assay [4], in [5] and in assay [6] was “inactive” throughout. In addition, the Potency entry in assay [7], in assay [8], in assay [9], in assay [10], in assay [11] and in [12] was “inactive” throughout. For the same compound, the Potency result in assay [13], in assay [14], in assay [15], in assay [16], in assay [17] and in [18] was “inactive” throughout.

With `O=[N+]([O-])c1ccc(Cl)c([N+](=O)[O-])c1`, the values for the Potency in assay [1], in assay [7] and in assay [8] were 15.6 µM (active), 40.8 µM (active) and 26.1 µM (active), respectively. For the same compound, the Potency entry in [2], in assay [4], in assay [5], in assay [10], in assay [11] and in assay [12] was “inactive” each time. In addition, the Potency entry in [13], in assay [17] and in [18] was “inactive” in each case.

Regarding `CCCCn1cc[n+](C)c1`, the Potency entry in [2], in assay [3], in [7], in [8], in assay [10] and in assay [11] was “inactive” in each case. In addition, the Potency entry in assay [12], in assay [13], in assay [14], in assay [15], in assay [19] and in [16] was “inactive” in each case. The Potency result in assay [17] and in assay [18] was “inactive” throughout. The Potency result in assay [6] is “inactive and 40.8 µM (active)”.

With `CC[N+]1(C)CCCC1`, the Potency in [1] is 70.3 µM (active) and inactive; in assay [6] it was 41.8 µM (active) and inactive. Also, the Potency result in [2], in assay [20], in assay [3], in [7], in assay [8] and in assay [10] was “inactive” each time. For the same compound, the Potency result in assay [11], in assay [12], in assay [13], in assay [14], in assay [15] and in assay [19] was “inactive” in each case. Further, the Potency result in assay [16] and in assay [18] was “inactive” each time.

Take `CCOP(=S)(OCC)SCn1c(=O)oc2cc(Cl)ccc21`: in [1], the Potency is 32.9 µM (active) and 61.1 µM (active). The Potency entry in assay [2], in [20], in [3], in assay [6], in assay [8] and in assay [9] was “inactive” each time. The Potency entry in assay [10], in [11], in assay [12], in assay [13], in assay [17] and in [18] was “inactive” in each case.

For the compound `C=CC(=O)OCC(CC)CCCC` (centres undefined), the Potency entry in assay [2], in [3], in [4], in assay [5], in [6] and in [7] was “inactive” throughout. Moreover, the Potency entry in assay [8], in [9], in assay [10], in [11], in assay [12] and in assay [13] was “inactive” throughout. Moreover, the Potency entry in [14], in [15], in assay [19], in assay [16], in [17] and in assay [18] was “inactive” each time.

For `CC(C)(O)C#N`, the Potency result in assay [1], in assay [2], in assay [3], in [5], in assay [6] and in [8] was “inactive” throughout. Besides, the Potency entry in assay [9], in [10], in assay [11], in [12], in [13] and in [14] was “inactive” in each case. Further, the Potency result in assay [15], in assay [19], in assay [16], in assay [17] and in [18] was “inactive” in each case.
